Test results taken from PubChem BioAssay AID488890 (Southern Research Specialized Biocontainment Screening …, 2010).
Among all 320,000 compounds or so, about 1,300 (0.41%) were called active. Not shown: some 3% with an inconclusive outcome. How the calls were made is not given here. Not all results are given here. Potency and affinity values are given separately.

Test: growth inhibition of non-replicating M. tuberculosis (AID 488890);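 further: plate controls were DMSO cells for no effect and high antibiotic wells for full effect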
Conditions: Mycobacterium tuberculosis non-replicating, at 25 µM, stronger effect = higher value

Structure (SMILES) | inhibition [%]
COc1ccc(N(CN2C(=O)c3ccccc3C2=O)C(=O)C(C)C)cc1 | 2.08
CC(C)C(=O)Nc1ncc(Cc2ccccc2Cl)s1 | 4.24
O=C(Nc1ncc(Cc2ccccc2)s1)C1COc2ccccc2O1 (stereo not drawn) | 64
Cc1ccc(C(=O)Nc2ncc(Cc3ccccc3)s2)o1 | 32.2
O=C(Nc1ncc(Cc2ccccc2Cl)s1)c1ccc([N+](=O)[O-])cc1 | -27.1
Cc1ccc(Cc2cnc(NC(=O)c3ccco3)s2)cc1 | 79
Cc1ccc(C(=O)Nc2ncc(Cc3ccc(F)cc3)s2)o1 | 13.4
CC(=O)Nc1ncc(Cc2cccc(Cl)c2)s1 | 36.5
CC(C)C(=O)Nc1ncc(Cc2ccc(Cl)cc2)s1 | 32.4
O=C(CSc1oc(-c2ccc(F)cc2)nc1S(=O)(=O)c1ccccc1)NCC1CCCO1 (stereo not drawn) | -4.84
CCc1cc(CNC(=O)c2ccc(OC3CCN(CCc4ccccc4)CC3)cc2)on1 | 4.71
CN(CC(=O)Nc1cccc(F)c1)C(=O)c1ccccc1Cc1ccccc1 | -4.13
O=C(NCc1ccco1)c1cccc(S(=O)(=O)N2CCCCC2)c1 | 16.4
CCN1CCN(C(=O)/C(=C/c2ccco2)NC(=O)c2ccccc2)CC1 | -2.48
O=C(CCC(=O)N1CCOc2ccccc21)N1CCCCC1 | -34.4
CN(C)CCCN(C(=O)c1ccc(N2C(=O)CCC2=O)cc1)c1nc2c(F)cccc2s1 | -7.06
CCN1CCCC1CNC(=O)C(=O)NC(C)c1ccccc1 (stereo not drawn) | 5.13
COCc1cc(=O)[nH]c(SCC(=O)c2ccccc2)n1 | -7.52
O=C(O)c1cccc(-n2sc3ccccc3c2=O)c1 | -0.63
O=c1c2ccccc2sn1-c1ccc(F)cc1 | -1.44
CC1(C)CC(=O)C2=C(C1)OC1=C(C(=O)CC(C)(C)C1)C2c1ccccc1 | -3.44
CN(CC(=O)Nc1ccc(S(N)(=O)=O)cc1)C1CCCCC1 | -0.54
Cc1ccc(NC(=O)CN2CCCCCC2)cc1Br | 5.31
COc1ccc(NC(=O)CN(C)C2CCCCC2)cc1Cl | 33.9

Structure (SMILES) | inhibition [%]
Cc1ccc(NC(=O)CN(C)C2CCCCC2)cc1Cl | 72.6
CCC(=O)Nc1ccc2oc(-c3cccc(C)c3)nc2c1 | -26.3
COCC(=O)Nc1ccccc1C(=O)Nc1ccc(OC)cc1 | -1.58
COc1ccc(CCN(C)C2CCCN(S(C)(=O)=O)C2)cc1OC (stereo not drawn) | -23.7
O=C(CN1CCN(c2ccccc2F)CC1)c1c[nH]c2ccccc12 | 4
COc1ccc(-n2nc(C(=O)NCC(=O)N3CCN(c4ccc(F)cc4)CC3)c3ccccc3c2=O)c(OC)c1 | 3.71
N#Cc1ccc(C(=O)CN2CCN(c3ccccc3)CC2)cc1 | 3.58
COc1ccc(N2CCN(C(=O)C3CCN(C(=O)c4ccc([N+](=O)[O-])cc4)CC3)CC2)cc1 | 21.3
CS(=O)(=O)N(CC(=O)N1CCN(c2ccc(F)cc2)CC1)c1cccc(Cl)c1 | -4.05
O=C(NCc1cccnc1)c1ccc(S(=O)(=O)N2CCCCCC2)cc1 | 5.4
CCOCC(=O)Nc1ccc(Br)c(C)c1 | 78.4
Cc1ccc(NC(=O)COc2ccccc2C(=O)Nc2ccccc2)cc1Cl | -4.97
Cc1ccc(NC(=O)COc2ccccc2C=O)cc1Cl | 11.5
Cc1ccc(NC(=O)CCC(=O)NNC(=O)COc2ccccc2)cc1C | -33.1
CC(C)c1ccc(NC(=O)COc2ccccc2)cc1 | 75.1
COCC(=O)Nc1ccc(C)c(Cl)c1 | 57.3
O=C(COc1ccc(-n2ccnc2)cc1)Nc1cccc(F)c1 | 62.5
COc1cc(NC(=O)COc2ccc(-n3ccnc3)cc2)cc(OC)c1 | 57.6
CC(C)n1ncc(C(N)=O)c1N | -11
O=C(CO/N=C/c1c(Cl)cccc1Cl)NNC(=O)c1ccc(Cl)cc1 | -1.83
CCn1ccnc1CN(C)C(=O)CCc1nnc(CCC2CCCCC2)o1 | 6.59
Cc1cccc(-n2c(-c3ccncc3)n[nH]c2=S)c1C | 13.2
Nc1nc(SCCC(F)=C(F)F)n[nH]1 | 2.3
Cc1cccc(OCC(=O)Nc2ccc3nc(C)sc3c2)c1 | 75.1

Structure (SMILES) | inhibition [%]
O=C(CC(Nc1ccc(Cl)cc1)C(=O)O)c1ccccc1 (stereo not drawn) | 58.9
O=C(CC(Nc1ccccc1)C(=O)O)c1ccccc1 (stereo not drawn) | 28.9
Cc1nc2ccc(NC(=O)Cc3cccc(F)c3)cc2s1 | 3.01
CC(=O)c1ccccc1OCc1ccc(S(=O)(=O)Cc2ccccc2)cc1 | 46
O=C(NCc1ccccc1F)C1CCCN1C(=O)Nc1ccc(F)cc1 (stereo not drawn) | 5.39
CC1CN(C(=O)COc2ccc3ccccc3c2Br)CC(C)O1 (stereo not drawn) | 3.67
O=C(NCc1cccnc1)C(=O)N/N=C/c1ccccc1[N+](=O)[O-] | 0.97
CC(=O)[C@@]1(O)CCC2C3CC=C4C[C@@H](O)CC[C@]4(C)C3CC[C@@]21C (stereo partly drawn) | -5.65
Fc1ccc(CSc2nnc(-c3ccncc3)o2)cc1 | 73.6
Clc1ccc(Cc2nnc(-c3ccccc3Br)o2)cc1 | 69.1
CCSc1nnc(-c2cccs2)o1 | 58.5
c1csc(-c2nnc(COc3ncnc4sccc34)o2)c1 | 10.4
Clc1ccc(Cc2noc(-c3cccs3)n2)cc1 | 78.5
Cc1nnc(SCc2nnc(-c3cccs3)o2)n1C | -12.8
COc1cccc(C(=O)CSc2nnc(-c3cccs3)o2)c1 | 65
Cc1nnc(SCc2nnc(-c3cccs3)o2)s1 | 72.4
CCOC(=O)c1cnc(SCc2ccc(C(C)(C)C)cc2)nc1N | 14.9
CCOC(=O)C(NC(=O)Nc1ncccn1)(Oc1ccccc1)C(F)(F)F (stereo not drawn) | -3.5
COc1ccc(N2CCOCC2)c(NC(=O)c2ccc(Br)o2)c1 | 10
COc1cccc(N=Nc2c(=O)[nH]n3c(C)cc(C)nc23)c1 | 65.1
Cc1cc(C)n2[nH]c(=O)c(N=Nc3ccc(S(N)(=O)=O)cc3)c2n1 | -1.74
Cc1cc(C)n2[nH]c(=O)c(N=Nc3ccccc3)c2n1 | -9.77
Cc1cc(C(F)(F)F)n2[nH]c(=O)c(N=Nc3ccccc3)c2n1 | -0.96
Cc1ccc(NC(=O)OCCNC(=O)OC(C)C)cc1 | 13.6

Structure (SMILES) | inhibition [%]
C/C(=C/C(=O)O)C(=O)Nc1cccc(C(F)(F)F)c1 | 37.8
CC(=O)Nc1ccc(/C=C/c2ccc3c([N+](=O)[O-])cccc3n2)cc1 | 10.1
COc1cc(/C=C/c2ccc3cccc([N+](=O)[O-])c3n2)ccc1OCC(=O)O | 31.6
CN1/C(=C\C(=O)COc2ccc3c(c2)OCO3)C(C)(C)c2ccccc21 | 43
CN1/C(=C\C(=O)COC(=O)c2ccco2)C(C)(C)c2ccccc21 | 64.9
CN1/C(=C\C(=O)COC(=O)c2ccc(O)cc2)C(C)(C)c2ccccc21 | 57.9
CN1/C(=C\C(=O)COC(=O)CN2C(=O)C3CC=CCC3C2=O)C(C)(C)c2ccccc21 (stereo not drawn) | 19.7
COC(=O)c1ccccc1NC(=O)COc1ccc2c(c1)OCO2 | 70.5
O=C(N/N=C/c1c[nH]c2ccccc12)C1CC(=O)N(c2ccccc2)C1 (stereo not drawn) | 12.1
Cc1cc(C(=O)COc2ccc(F)cc2Br)c(C)n1C | 11.3
Cc1cc(C(=O)COC(=O)c2cccnc2Cl)c(C)n1C | 7.66
CCN(CC)c1ccc2c(C)c(Cl)c(=O)oc2c1 | 2.25
CCN(CC)c1ccc2c(Cl)cc(=O)oc2c1 | 11.8
Cc1cc(C)cc(OCC(=O)Nc2cccc(S(=O)(=O)NC3=NCCC3)c2)c1 | 5.82
O=C(N/N=C/c1cc(Br)ccc1O)c1ccncc1 | 63.8
O=C(N/N=C/c1cc(Br)ccc1O)Nc1ccccc1 | 14.3
O=C(CNC(=O)c1ccccc1)N/N=C/c1cc(Br)ccc1O | 38.3
Oc1ccc(Br)cc1/C=N/NC(=S)NCCc1ccccc1 | 45.2
O=C(CNC(=O)c1ccccc1Br)N/N=C/c1cc(Br)ccc1O | 17.8
COC(=O)N/N=C/c1cc(Br)ccc1O | 27.7
COc1cccc(-c2nc(CS(=O)(=O)CC(=O)NCCCN3CCN(C)CC3)c(C)o2)c1 | -1.26
C/C(=N\N=C1\NC(=O)C(CC(=O)Nc2ccc(C)c(Cl)c2)S1)C(C)(C)C (stereo not drawn) | 38.8
CCCn1c2c(c(O)c(C(=O)Nc3ccc(OC)cc3)c1=O)CCCC2 | 11.5
CC1(C(=O)NC(=S)N(CCC#N)Cc2cccnc2)CC1(Cl)Cl (stereo not drawn) | 12.4

Structure (SMILES) | inhibition [%]
Cc1ccc(NC(=O)COC(=O)CC2CC3CCC2C3)cc1S(=O)(=O)N1CCOCC1 (stereo not drawn) | 9.66
COC(=O)CCN1CCN(S(=O)(=O)c2ccccc2Br)CC1 | -21.4
O=[N+]([O-])c1ccccc1/C=N/Nc1nc(N2CCCC2)nc(N2CCCC2)n1 | 18.8
COc1ccccc1/C=N/Nc1nc(C)cc(C)n1 | 20.8
Cc1cc(C)n(-c2ccccc2[N+](=O)[O-])n1 | 24.1
Cc1cc(N/N=C/c2ccc(O)cc2O)nc(N2CCOCC2)n1 | 6.6
Cc1cc(N/N=C/c2ccc(O)cc2O)nc(-c2ccccc2O)n1 | 0.04
COc1ccc(OC)c(/C=N/Nc2cc(C)nc(N3CCOCC3)n2)c1 | 8.92
COc1ccc(/C=N/Nc2cc(C)nc(N3CCOCC3)n2)c(OC)c1 | -23.5
COc1ccccc1/C=N/Nc1cc(C)nc(N2CCOCC2)n1 | 8.69
O=C(CSc1ncccc1C(=O)O)NC1CCCCCCC1 | -1.94
Cc1cc(C)c(C)c(S(=O)(=O)NC(C(=O)O)C(C)C)c1C (stereo not drawn) | -1.77
Cc1cc(C)c(NC(=S)N2CCC(N(C)CC3CCCO3)CC2)c(C)c1 (stereo not drawn) | -2.45
O=C(C[n+]1cccc(Br)c1)c1ccc(-c2ccccc2)cc1 | 31.7
CCCc1cc(C(=O)N2CCCC(N3CCN(c4ccccc4C)CC3)C2)n(C)n1 (stereo not drawn) | 8.14
COc1ccccc1C(=O)NCCC(=O)Nc1ccc(S(=O)(=O)N2CCC(C)CC2)cc1 | 27.4
Cc1cccc(C)c1NC(=O)CSc1nnc(Cc2ccccc2)o1 | -8.32
Cc1ccc(NC(=O)CCSc2nnc(C)o2)cc1 | 9.37
CC(=O)Nc1ccc(C(=O)CSc2nnc(Cc3ccccc3)o2)cc1 | 38.2
Cc1ccc(NC(=O)CSc2nnc(Cc3ccccc3)o2)c(C)c1 | 79.6
CCNC(=O)CCSc1nnc(-c2ccco2)o1 | -8.15
Cc1ccc(NC(=O)CSc2nnc(-c3ccco3)o2)cc1 | 27.5
